Assay outcomes as filed in PubChem BioAssay.
TEAD-YAP block: TEAD-YAP interaction inhibition. HEK-TIYL cells, TEAD-Gal4/YAP UAS-luciferase luminescence. inhibition, % at 9.12 µM. hit rate 1.4% among 640,000. AID 1259422; in the data active = inhibition above about 32%
GPR151 ag: activates the human receptor GPR151 | hit rate 1% among 650,000 | activation, % at 11.2 µM | PathHunter beta-arrestin GPR151 cells, luminescence | AID 1508602; in the data active = activation above about 4.9%
MITF primary: inhibitors of human MITF; O75030; AlphaScreen MITF homodimerization, bead proximity signal; inhibition, % at 2.6 µM; hit rate 0.91% among 650,000; AID 1259374; in the data active = inhibition above about 50%
FBW7 activator: activators of human E3 ligase FBW7 | AlphaScreen FBW7–phospho-cyclin E peptide binding, activator screen | normalized activity (activation), % at 26.1 µM | hit rate 0.13% among 650,000 | AID 1259310; in the data active = normalized activity above about 1.9%;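 also: purified mutant Fbw7 with reduced substrate affinity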
Target sequence (Q969H0 whole entry, looked up): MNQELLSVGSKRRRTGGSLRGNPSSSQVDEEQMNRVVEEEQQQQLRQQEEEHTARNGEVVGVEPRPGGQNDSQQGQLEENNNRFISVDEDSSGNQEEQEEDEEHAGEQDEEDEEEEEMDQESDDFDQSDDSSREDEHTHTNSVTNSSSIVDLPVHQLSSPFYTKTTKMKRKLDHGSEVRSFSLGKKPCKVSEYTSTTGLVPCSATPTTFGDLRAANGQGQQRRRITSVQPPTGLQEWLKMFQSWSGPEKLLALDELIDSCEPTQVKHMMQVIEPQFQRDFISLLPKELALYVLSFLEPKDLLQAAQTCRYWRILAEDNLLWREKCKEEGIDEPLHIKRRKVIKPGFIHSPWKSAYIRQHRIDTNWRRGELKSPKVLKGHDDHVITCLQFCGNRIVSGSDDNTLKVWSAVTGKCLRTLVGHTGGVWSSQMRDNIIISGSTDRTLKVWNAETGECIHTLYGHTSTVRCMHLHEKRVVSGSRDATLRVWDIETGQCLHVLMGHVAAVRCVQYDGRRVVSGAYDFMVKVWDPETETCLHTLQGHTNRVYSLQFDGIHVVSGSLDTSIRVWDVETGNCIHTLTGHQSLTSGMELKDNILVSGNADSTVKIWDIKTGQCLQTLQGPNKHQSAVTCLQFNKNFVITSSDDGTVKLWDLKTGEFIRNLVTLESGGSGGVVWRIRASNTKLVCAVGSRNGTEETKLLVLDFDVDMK
GPR151 conf act: confirmation of human GPR151 activators | shares compounds with GPR151 ag | GPR151 PathHunter beta-arrestin cells, luminescence, 90 min; % of EA-reagent control over plate median | activation, % at 11.2 µM | 6,700 tested, under 10 active | AID 1508609;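 active = mean percent activation across replicates above the confirmation screen cutoff of 4.91%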
GPR119 ag: GPR119 activation, counter-screen for GPR151 activators | shares compounds with GPR151 ag | GPR119 PathHunter beta-arrestin cells, luminescence, 90 min; 0 = compound-well median, 100 = enzyme-acceptor control | activation, % at 11.2 µM | hit rate 0.3% among 6,700 | AID 1508611;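 active = mean percent activation in the counterscreen above 29.09%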;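 also: counterscreen on off-target GPR119 to flag nonselective hits from the GPR151 activator screen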
Large screens that a line does not name were inactive (follow-up assays come after a bar, where shown). Most compounds without a hit are left out; they make up all but 3.5% or so of the library.

O=C(Cc1ccc([N+](=O)[O-])cc1)Nc1ccc(Br)cc1C(=O)O	none
Cc1ccc(CN2CCN(C/C(Cl)=C/c3ccccc3)CC2CCO)o1 (centres undefined)	GPR151 ag 5.4 | GPR151 conf act inactive | GPR119 ag inactive
Cc1nccn1CCN(C)c1nc2nonc2nc1NCc1ccccc1	GPR151 ag 11.6 | GPR151 conf act inactive | GPR119 ag inactive
O=C(Oc1cccc(OC(=O)c2ccccc2F)c1)c1ccccc1F	GPR151 ag 5.6 | GPR151 conf act inactive | GPR119 ag inactive
O=c1c2ccccc2nc(SCc2csc3ccc(Cl)cc23)n1Cc1ccco1	none
C/C(=N/NC(=O)c1ccccc1N)c1ccc(O)cc1	none
COC(=O)c1cnc(N2CCN(Cc3ccc4c(c3)OCO4)CC2)c2ccccc12	none
C=C(C)CSc1nc2sc3c(c2c(=O)n1-c1ccccc1)CC(C)(CC)OC3 (centres undefined)	none
CCOC(=O)N1CCN(C(=O)CN(c2ccccc2CC)S(=O)(=O)c2ccc(C)cc2)CC1	none
CCN=C1S/C(=C2\C(=O)N(C(C)=O)c3ccccc32)C(=O)N1CC	none
CC(=O)c1cccc(NC(=O)N2CCCC2C(=O)Nc2cccc(C)c2)c1 (centres undefined)	GPR151 ag 15 | GPR151 conf act inactive | GPR119 ag inactive
CC1CN(C(=O)CCC(=O)NC2CCCC2)c2ccccc2S1 (centres undefined)	none
Cc1ccc(C(=O)N/N=C\C(Br)=C\c2ccccc2)cn1	GPR151 ag 5.8 | GPR151 conf act inactive | GPR119 ag inactive
COc1ccc(Cc2n[nH]c(=O)c3ccccc23)cc1OC	GPR151 ag 5.3 | GPR151 conf act inactive | GPR119 ag inactive
CC(=O)c1cccc(-c2nc(NC3CC3)c3ncn(C4CCCCC4)c3n2)c1	GPR151 ag 9.4 | GPR151 conf act inactive | GPR119 ag inactive
CCOc1ccc(-n2c(C)cc(/C=C3\C(=O)N(CCOC)C(C)=C3C(=O)OC)c2C)cc1	none
CCCC(=O)Nc1ccc(C(=O)N2CCN(c3cccc(Cl)c3)CC2)cc1	GPR151 ag 6.3 | GPR151 conf act inactive | GPR119 ag inactive
COC(=O)c1ccc(NC(=O)CCCOc2ccc(C)cc2)cc1	none
Cc1cccc(N2CCN(C(=O)c3cccnc3SCc3ccccc3Cl)CC2C)c1 (centres undefined)	GPR151 ag 6.8 | GPR151 conf act inactive | GPR119 ag inactive
COc1cc(NC(=O)c2ccc3nc(-c4cccc(C(C)=O)c4)sc3c2)cc(OC)c1OC	GPR151 ag 13 | GPR151 conf act inactive | GPR119 ag inactive
CC(C)(C)c1nnc(NC(=O)c2ccc([N+](=O)[O-])cc2)s1	none
COc1ccccc1OCC(=O)Nc1nc(-c2cccs2)c(NC(C)=O)s1	GPR151 ag 14 | GPR151 conf act inactive | GPR119 ag inactive
C=CCN(CC=C)C(=S)Nc1ccc(OC)cc1OC	none
CCNS(=O)(=O)c1ccc(NC(=O)Nc2cccc([N+](=O)[O-])c2)cc1	GPR151 ag 13.2 | GPR151 conf act inactive | GPR119 ag inactive
O=C(NCCc1ccccc1)C(=O)NCC1CCCN1S(=O)(=O)c1cccs1 (centres undefined)	GPR151 ag 7.3 | GPR151 conf act inactive | GPR119 ag inactive
O=C(NS(=O)(=O)c1ccc(Cl)cc1)c1ccc(Cl)cc1	none
Cc1cccc(C)c1NC(=O)C(=O)NCc1ccc(Cl)cc1	none
Cc1ccc(-n2ncc3c(=O)n(CC(=O)Nc4cccc5ccccc45)cnc32)cc1C	GPR151 ag 6.7 | GPR151 conf act inactive | GPR119 ag inactive
COc1ccc(OC)c(C(C)NC(=O)c2ccccc2Cl)c1 (centres undefined)	GPR151 ag 15 | GPR151 conf act inactive | GPR119 ag inactive
COc1ccc(/C(O)=C2/C(=O)C(=O)N(CCN3CCOCC3)C2c2ccc(C(C)(C)C)cc2)cc1 (centres undefined)	GPR151 ag 7.0 | GPR151 conf act inactive | GPR119 ag inactive
CCCCNC(=O)c1cnn2c(C)c(Cc3ccc(F)cc3)c(C)nc12	GPR151 ag 8.3 | GPR151 conf act inactive | GPR119 ag inactive
O=C(O)c1ccccc1-c1cc(C(=O)O)c2cc(Br)ccc2n1	none
CSc1ccc(-c2ccc3c(c2)CC(CNC(=O)C2CCOC2)O3)cc1 (centres undefined)	GPR151 ag 7.9 | GPR151 conf act inactive | GPR119 ag inactive
COc1ccc(CCN2C(=O)NC(NC(C)=O)(C(F)(F)F)C2=O)cc1OC (centres undefined)	GPR151 ag 5.0 | GPR151 conf act inactive | GPR119 ag inactive
O=C(Cc1cccs1)N/N=C\c1ccc(O)cc1	none
COCCCn1c(SCC(=O)NC(C)(C)C)nnc1-c1ccncc1	none
CCOc1ccc(C(=O)Nc2ccc3c(c2)CC(=O)N3CC)cc1	none
COc1cccc(/C=C/c2nnc(-c3ccco3)o2)c1OC	none
CCOC(=O)C1=C(O)/C(=C/c2ccc(C(=O)OC)cc2)SC1=NC(=O)c1ccccc1	GPR151 ag 6.7 | GPR151 conf act inactive | GPR119 ag inactive
Cc1ccc(C)c(-n2c(C)cc(/C=C3/C(=N)N4C=CSC4=NC3=O)c2C)c1	none
CC1(C)CC(NC(=O)c2cncc(Br)c2)CC(C)(C)N1	none
Cc1[nH]n(-c2cccc(Cl)c2)c(=O)c1C=Nc1ccc(Br)cc1	none
CCCCN(CC(=O)Nc1ccc2c(c1)OCCO2)S(=O)(=O)c1ccc(OCC)cc1	none
COc1ccc(S(=O)(=O)N2CCCCC2)cc1[N+](=O)[O-]	GPR151 ag 5.0 | GPR151 conf act inactive | GPR119 ag inactive
CC(=O)N1CCN(C(=O)CSc2nnc(C(F)(F)F)n2N)CC1	none
CS(=O)(=O)c1cccc(S(=O)(=O)N2CCN(Cc3ccccc3)CC2)c1	none
COc1ccc(N2C(=O)CSC2c2cc3c(cc2Br)OCO3)cc1 (centres undefined)	none
Cc1cccc(CS(=O)(=O)CC2Nc3ccc(C(=O)N4CCN(c5cccc(C(F)(F)F)c5)CC4)cc3NC2=O)c1 (centres undefined)	GPR151 ag 5.2 | GPR151 conf act inactive | GPR119 ag inactive
CC(=O)Nc1ccc(Nc2nc(Nc3cccc(N(C)C)c3)ncc2C)cc1	GPR151 ag 5.5 | GPR151 conf act inactive | GPR119 ag inactive
O=C(Cc1ccc(F)cc1)OCC(=O)c1ccc[nH]1	none
CC(C)[C@@H](CO)Nc1ccc2ncc(-c3ccc(N(C)C)cc3)n2n1	none
COCc1ccc([C@@H]2C[C@H]3CN(c4ccccc4)C(=O)[C@]34CCCN24)o1	GPR151 ag 5.6 | GPR151 conf act inactive | GPR119 ag inactive
COc1cccc(/C=N/NC(=O)COc2ccc(Cl)cc2Cl)c1OC	none
